Assay outcomes (PubChem BioAssay)
A selection: hits, their analogues and other compounds. The true share with any hit is near 2.4%.
ABHD5-PLIN5 inh: blocks binding of human ABHD5 to perilipin-5; Q00G26+Q8WTS1; Split G. princeps luciferase complementation, luminescence, 4 h; inhibition, % at 4 µM; actives 0.78% (n = 360,000); AID 602281;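 active = inhibition above the mean inhibition across every tested compound plus 3 SD, cut at about 22% in these data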;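 note: 0% = DMSO only wells and the 100% control is not disclosed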
TLR4 MyD88 comp: blocks binding of human TLR4 to MyD88; HeLa CL3-4 TLR4/MyD88 BLA complementation, FRET ratio; inhibition, % at 8.4 µM; actives 0.18% (n = 200,000); AID 861; in the data active = inhibition above about 25%;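 note: 0% = vehicle and 100% = reference inhibitor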
CRFBP-R2 block: blocks CRF-induced signaling of the CRF-BP/CRF-R2 complex. inhibition, % at 11.8 µM. actives 0.59% (n = 350,000). HEK293 CRF-R2/CRF-BP, CRF-induced calcium fluorescence;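 active = inhibition of the ligand-induced calcium signal above about 50% at the single tested concentration, limit read from the data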
TLR9-MyD88 block: blocks human TLR9 binding to MyD88 | Q9NR96+Q99836 | CHO BLA complementation TLR9-MyD88, CCF4 FRET ratio | inhibition, % at 4.98 µM | actives 0.21% (n = 340,000) | AID 504734;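 active = inhibition above the mean over all tested compounds plus 3 SD, cut at about 21% in these data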;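 note: 0% = DMSO only wells and 100% = clavulanate BLA inhibitor control wells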
m5-HT2A agonist: agonists of mouse serotonin 5-HT2A receptor (HTR2A); activation, % at 7.6 µM; AID 624169; P35363; actives 0.66% (n = 360,000); CHO-K1 mHTR2A beta-arrestin complementation, luminescence; percent of 30 µM serotonin response;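 active = activation above a run cutoff, the mean activation of all tested compounds plus 3 SD, cut at about 14% in these data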;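 note: 0% = plate median of compound wells and 100% = 30 µM serotonin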
NOD2-RIPK2 inh: NOD2-RIPK2 protein interaction inhibition; CHO BLA complementation NOD2-RIPK2, CCF4 ratio; inhibition, % at 4.98 µM; actives 0.38% (n = 360,000); AID 624267; in the data active = inhibition above about 21%;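 note: 0% = vehicle only and 100% = reference blocker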
* = called active by the depositor; . = no result shown.

SMILES	ABHD5-PLIN5 inh	TLR4 MyD88 comp	CRFBP-R2 block	TLR9-MyD88 block	m5-HT2A agonist	NOD2-RIPK2 inh
O=C(CCn1nnc2ccccc21)N1CCN(c2ccccc2)CC1	3.4	-12.4	94.7*	4.4	-0.8	-6.4
CCOC(=O)c1cc(C#N)c(Oc2ccccc2OC)nc1-c1ccccc1	3.6	-4.8	56.5*	-9.0	-1.6	-2.8
c1ccn2cc(CSc3nnc4ccccn34)nc2c1	-0.3	0.0	2.5	5.4	3.7	-3.6
CCc1nc2ccc(C(=O)NCCCn3ccnc3)cn2c1N(CC)CCOC	-8.3	.	.	.	-7.6	-2.4
CCO[C@@H]1OC(C(N)=O)=C[C@H](C(C)(C)C)[C@H]1CCCO	-3.8	.	108.6*	5.3	6.7	0.5
Cc1ccc(C)c(S(=O)(=O)N2CCN(C(=O)c3ccccn3)CC2)c1	-7.3	.	-0.8	0.7	1.2	5.1
Cc1cc(C(=O)CSc2nc(N)cc(=O)[nH]2)c(C)n1CC1CCCO1 (stereo not drawn)	-6.6	.	-10.9	1.5	-0.5	13.2
CC(=O)C1=C(O)C(=O)N(Cc2ccccc2)C1c1ccc(F)cc1 (stereo not drawn)	-4.8	.	55.5*	0.1	-4.7	2.5
CC(C)N1CCC(=NNc2ccc(S(=O)(=O)N3CCOCC3)cc2[N+](=O)[O-])CC1	-3.1	0.1	11.9	5.0	-0.1	6.3
Cn1cccc1C1C=C(c2ccc(C(C)(C)C)cc2)Nc2ncnn21 (stereo not drawn)	1.8	.	-29.4	1.1	-1.6	3.1
CCOc1ccc(NC(=O)[C@@H](NC(=O)c2ccccc2)[C@@H](C)CC)cc1	0.9	-21.0	62.7*	-7.3	3.9	-5.6
Cc1ccc(SCC2=NN(c3nc(C)cc(C)n3)C(=O)C2)cc1	2.3	-5.1	-9.7	3.1	-1.6	-4.4
Clc1ccccc1NN(Cc1ccncc1)c1ccccc1Cl	-4.4	.	53.0*	2.9	3.3	-6.4
O=C1c2ccccc2-c2nnc(-c3ccc(O)cc3)cc21	-1.0	-8.7	103.1*	3.9	-4.3	0.8
COc1ccc(S(=O)(=O)Nc2ccccc2C(=O)Nc2nc(-c3ccc(F)cc3)cs2)cc1OC	2.9	-1.2	46.7	-11.4	7.2	-2.5
COc1ccc(NC(=O)c2cc(-c3ccc(C)o3)nc3ccccc23)cc1OC	33.6*	16.9	-1.8	-7.9	-0.7	-6.2
Cc1cc(C)cc(CC(=O)N2CCC2(C)C(=O)NS(=O)(=O)c2cc(C)ccc2F)c1 (stereo not drawn)	-1.4	.	.	.	2.2	-13.4
CCOc1ccccc1/C=C(/NC(=O)c1ccccc1)C(=O)NC(C)c1ccccc1 (stereo not drawn)	-1.1	-3.3	113.4*	-1.6	-4.7	-4.4
CN(CC(=O)NCc1ccc(F)cc1)S(=O)(=O)c1ccc(Br)s1	-2.6	.	72.5*	-2.9	-7.2	-2.7
Cc1ccccc1NC(=O)COC(=O)CCc1c[nH]c2ccccc12	-5.5	.	-1.8	1.7	1.2	-10.4
CCOC(=O)C[C@@H]1OC[C@H](C(C)C)N1S(=O)(=O)c1ccc(C)cc1	-2.0	.	.	.	-6.0	-10.3
Cc1csc(-c2cc(C(=O)NCc3ccc(F)cc3)n[nH]2)c1	-16.2	.	.	.	-6.6	2.4
O=C(Nc1ccccc1)c1sccc1Oc1ccc([N+](=O)[O-])cc1F	-2.0	-12.1	64.3*	-13.5	-4.5	5.8
Cn1c(OCc2ccc3c(c2)OCO3)nc2c1c(=O)n(Cc1ccc(Cl)c(Cl)c1)c(=O)n2C	-2.9	2.0	5.5	-6.6	0.5	-17.9
Cc1ccc(C(=O)C2C(=O)C3CCC2C3)cc1 (stereo not drawn)	-8.6	.	.	.	-3.7	-3.8
SMILES	ABHD5-PLIN5 inh	TLR4 MyD88 comp	CRFBP-R2 block	TLR9-MyD88 block	m5-HT2A agonist	NOD2-RIPK2 inh
COc1ccc(NC(=O)CCS(=O)(=O)c2ccc(Cl)cc2)cc1	9.5	.	-4.9	5.5	1.1	4.5
Cc1ccc(C(CC(=O)NCc2ccco2)c2ccc(OC(C)C)cc2)cc1 (stereo not drawn)	4.6	-24.7	50.7*	-5.6	3.4	5.5
C#CCN(C[C@@H]1[C@@H](OC(=O)NC2CC2)[C@@H](OC(=O)NC2CC2)CN(C(=O)OC(C)C)N1C(=O)OC(C)C)S(=O)(=O)c1ccc(C)cc1	3.3	.	4.4	-3.5	1.0	5.1
COc1ccc(-c2c[n+](CC(=O)c3ccccc3)c3n2CCCCC3)cc1	1.6	.	-3.8	-10.7	-1.6	-5.3
CN(C)CCCN(C(=O)COc1ccccc1)c1nc2ccc(Cl)cc2s1	14.9	-2.4	-8.8	-12.9	-8.9	4.3
Cc1ccc2nc(SCC(=O)O)nc(C)c2c1	22.4*	7.1	15.8	6.5	3.5	-6.1
Cc1ccc(C)c(C(C)NC(=O)c2ccccc2Br)c1 (stereo not drawn)	-1.1	-3.8	63.6*	6.9	-0.6	6.5
CC(C)OC(=O)c1ccccc1C(=O)c1ccc(N)c([N+](=O)[O-])c1	1.7	5.6	56.4*	-2.8	-4.9	-3.1
CCOC(=O)N1CCC(NC(=O)CCC(=O)N2CCOc3ccccc32)CC1	-1.1	2.9	4.6	4.0	5.4	-4.3
Cc1cccc(C(=O)Nc2sc(-c3ccccc3)cc2C(=O)O)c1	1.0	.	57.9*	-10.2	0.5	9.0
Cc1cccc(OCCCC(=O)NC(C)c2ccccc2)c1 (stereo not drawn)	-1.6	10.4	7.7	5.1	-0.6	-0.6
CC(C)C[C@H]1CNC(=S)N1C[C@H]1CCCN1C[C@H](Cc1ccc(O)cc1)N1C[C@H](Cc2ccc(O)cc2)N(CC2CCCCCC2)C1=S	26.6*	.	.	.	1.2	-1.8
CCCCn1nnnc1C(c1ccccc1)N1CCN(c2cccc(C)c2C)CC1 (stereo not drawn)	-6.7	.	.	.	6.0	-7.6
N=c1c(C(=O)NCc2ccccc2)cc2c(=O)n3ccccc3nc2n1Cc1ccco1	26.3*	11.1	23.7	-9.9	-6.0	8.1
Cc1ccc2nc(N(CCCN(C)C)C(=O)CCc3ccccc3)sc2c1	22.0*	3.8	-58.2	6.5	-9.9	4.3
COc1cc(NC(=O)CSc2nc3ccccc3n2-c2ccccc2)c(C)cc1[N+](=O)[O-]	5.3	6.0	54.6*	-17.3	-3.8	-0.4
Nc1ncnc2c1ncn2[C@@H]1O[C@H](C(=O)NCCCN2CCCC2=O)[C@@H](O)[C@H]1O	-0.9	.	.	.	9.5	-3.0
